# Results taken from PubChem BioAssay (NCI).
# Compounds without any hit were thinned out: in the full panel of roughly 83,000, 20% have a hit.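 In brief: 96-well plates, 48 h treatment, single concentration, percent growth endpoint.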 Values without a mark were called inactive. Active and inactive are the calls of the source. How the source made its calls: active means growth percent below 10; inactive means the rest.
# System: HL-60(TB) leukemia
# Experiment: NCI-60 one-dose screen, 48 h (100 = growth as untreated, 0 = no growth, -100 = all killed)
# Settings: 10 µM unless noted
row,SMILES,growth
1,OCc1ccccn1,102%
2,Ic1cccs1,104%
3,CCN(CC)CCCN1C(=O)c2c(c(C)c3c(oc4ccc(OC)cc43)c2C)C1=O,97.6%
4,Nc1ccc2c(c1Br)Cc1ccccc1-2,56.3%
5,O=[N+]([O-])c1ccc2[nH]c3nccc(NCc4cccc(Cl)c4)c3c2c1,82.9%
6,CC12CCC3C(CCC4CC(O)CCC43C)C1C/C(=C/O)C(=O)O2 (stereo not given),107%
7,Cn1cc(-c2csc(-c3cn(CCCN4CCCCC4)c4ccccc34)n2)c2cccnc21,-65.2% (active)
8,COc1ccc2c(c1)C(C)Cc1c(Cl)nc(C)nc1N2C (stereo not given),11.3%
9,O=C(O)Cc1ccc(Cl)cc1,22.4%
10,COc1cc(C=O)ccc1OC1OC(COC(C)=O)C(OC(C)=O)C(OC(C)=O)C1OC(C)=O (stereo not given),106%
11,CO[C@H]1CC(c2ccc[nH]2)=N[C@]12O[C@@H](C)C[C@@H]1CCCCCCCc3ccc([nH]3)[C@H]12,17.5%
12,N#CC(C#N)N=Nc1ccc(Cl)cc1Cl,53%
13,C=CCN=C1NC(=O)/C(=C/c2cc(C(C)(C)C)c(O)c(C(C)(C)C)c2)S1,54.3%
14,COc1cccc(/C(C)=N/NC(=O)CSc2nc3ccccc3c(=O)n2CCc2ccc(S(N)(=O)=O)cc2)c1,58.5%
15,C=C1CCC2C3(C)COC(c4ccccc4)OC3CCC2(C)C1C/C=C1/C(=O)OCC1OC(C)=O (stereo not given),56%
16,O=C1C=CC(=O)N1CCCCCCCCCCN1C(=O)C=CC1=O,12.2%
17,Nc1nc(Cl)c2c(C(F)(F)F)cn(CC3CCNCC3)c2n1,25.5%
18,COc1ccccc1NC(=O)OCC12COCN1COC2,102%
19,CC/C(=C(\c1ccc(Cl)cc1)c1ccc(OCCN2CCCCC2)cc1)c1ccc(O)cc1,-40.4% (active)
20,Cc1ccc(S(=O)(=O)N/N=C\c2cc(Cl)ccc2O)cc1,91.7%

row,SMILES,growth
1,O=C(N/N=C/[C@H](O)[C@@H](O)[C@@H](O)[C@H](O)CO)c1ccc(NC(=O)c2cccnc2)cc1,101%
2,Cc1ccc(S(=O)(=O)N/N=C2\CC3CCC2(C)C3(C)C)cc1 (stereo not given),116%
3,COc1cc(-c2nc(-c3nc4ccccc4[nH]3)cc3c2[nH]c2ccccc23)cc(OC)c1OC,44.2%
4,Cc1cc(N(CCCNc2ccnc3cc(Cl)ccc23)Cc2ccco2)nc(Cl)n1,17.5%
5,CCN(CC)S(=O)(=O)c1ccc(NC(=O)CSc2nnc(C)n2-c2ccccc2)cc1,132%
6,O=C(c1nc2ccccc2[nH]1)C1C(c2cccc([N+](=O)[O-])c2)C2CC3CCCCC3N2[C@@]12C(=O)Nc1cc(Cl)ccc12 (stereo not given in full),4.05% (active)
7,Cc1cc(C)c(CCc2cc(C)c(C)cc2C)cc1C,99.9%
8,COc1ccccc1-c1ccc2nc(NC(=O)Nc3cc(C(F)(F)F)cc(C(F)(F)F)c3)sc2c1,-34.5% (active)
9,CC(=O)C1=C(O)C=C2Oc3c(C(=O)/C=C/c4cc(C(F)(F)F)cc(C(F)(F)F)c4)c(O)c(C)c(O)c3[C@]2(C)C1=O,-35.2% (active)
10,CCOC(=O)c1c(NC(=O)CSc2n[nH]c3nc4ccccc4n23)sc(CC)c1C,97.9%
11,CC(C)C[C@H](NC(=O)Cn1ccc(NCc2ccccc2)cc1=O)B(O)O,3.72% (active)
12,Cc1[nH]n(-c2ccccc2)c(=O)c1C=NC(=S)C(N)=S,102%
13,Cc1cc(C(=O)NOCCO)c(Nc2ccc(I)cc2F)n(C)c1=O,20.8%
14,COc1ccc(Cn2cc3c(c2-c2cc(OC)c(OC)c(OC)c2)CCc2c(CO)noc2-3)cc1,-36.2% (active)
15,COC(=O)[C@]12CC[C@@H](C)[C@H](C)[C@@H]1C1=CC[C@@H]3[C@@]4(C)C[C@@H](OC(C)=O)[C@H](O)[C@@](C)(COC(C)=O)[C@@H]4[C@H](O)C[C@@]3(C)[C@]1(C)CC2,-41.6% (active)
16,C[C@H]1C(=O)N2c3ccccc3[C@@]3(O)C[C@@H](n4cnc5ccccc5c4=O)C(=O)N1[C@@H]23,64.6%
17,CCOc1ccc(S(=O)(=O)Nc2ccc3c(c2)N(S(=O)(=O)CC)CCC3)cc1,77.1%
18,CSc1nc(C)c([N+](=O)[O-])c(N)n1,90.2%
19,S=C(Nc1ccccc1)c1ccccn1,107%
20,Fc1ccc(-c2ccnc3nc(-c4ccncc4)nn23)cc1,96.5%
